A selection: hits, their analogues and other compounds. The true share with any hit is near 2.2%.
Autophagy mod = alters autophagy in cells; 190,000 tested, 0.98% active; calls only at 10 µM (by protocol); MEF GFP-LC3 puncta imaging; test concentration mostly 10 µM;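 active means percentage of spot-positive cells more than 3 SD above its plate mean, without a fluorescence outlier flag or 80% toxicity; inconclusive means no clear call, values can overlap the other calls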;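 further: spot-positive cell cutoff set from DMSO-treated cells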
p47phox inh = inhibitors of human p47phox binding. P14598. p47phox/p22phox peptide binding, fluorescence polarization, 2 h. inhibition, % at 24.7 µM. 220,000 tested, 0.53% active. AID 1274;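 active means inhibition above about 30%, limit read from the data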;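 further: 0% = p47phox with labelled peptide and 100% = labelled peptide alone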
Target sequence (P14598 whole entry, looked up): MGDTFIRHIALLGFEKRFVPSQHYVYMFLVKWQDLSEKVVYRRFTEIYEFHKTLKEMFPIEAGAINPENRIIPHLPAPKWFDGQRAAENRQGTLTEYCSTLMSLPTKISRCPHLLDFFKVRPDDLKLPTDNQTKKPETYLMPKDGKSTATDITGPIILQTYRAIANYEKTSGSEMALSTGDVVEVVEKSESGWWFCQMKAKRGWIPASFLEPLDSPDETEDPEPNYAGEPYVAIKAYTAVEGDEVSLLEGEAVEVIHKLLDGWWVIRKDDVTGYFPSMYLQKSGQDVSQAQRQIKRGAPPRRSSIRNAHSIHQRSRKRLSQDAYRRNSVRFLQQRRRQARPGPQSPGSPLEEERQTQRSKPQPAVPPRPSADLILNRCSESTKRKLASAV
Insulin prom up = MIN6 insulin promoter up-regulation; z-score at 5 µM; 190,000 tested, 0.3% active; MIN6 insulin promoter-GFP reporter, high-content imaging; stronger effect = higher value;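 active means z-score above 3 at 5 µM with at least 500 cells counted in the well; inconclusive means wells under 500 cells, flagged as cytotoxic or low count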
HMGR II inh = E. faecalis class II HMG-CoA reductase inhibition. inhibition, % at 10 µM. purified E. faecalis HMGR, NADPH absorbance 340 nm kinetic. 190,000 tested, 0.41% active. AID 1066;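 active means inhibition above a set limit, the median over all tested compounds plus 3 SD, cut at about 9.5% in these data; inconclusive means no clear call, values can overlap the other calls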;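 further: enzyme runs in reverse so mevalonate oxidation gives rising NADPH absorbance; 0% = complete reaction with DMSO and 100% = background rate lacking mevalonate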
Redox H2O2 prof = compounds producing H2O2 with reducing agent – biochemical, NIH compound library profiling, artefact control for MLSCN library redox annotation, primary screen | activation, % at 10 µM | 200,000 tested, 0.03% active | DTT-dependent redox cycling H2O2, phenol red/HRP absorbance; 100% = 100 µM peroxide control, 0% = buffer;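 active means activation of at least 50% relative to the plate's high and low controls in the primary single-dose screen; inactive means activation below 50%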;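 further: compound incubated with DTT at 0.8 mM final as the reducing agent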
Arbovirus inh = arbovirus infection inhibition; inhibition, % at 10 µM; arbovirus infection cell-based antiviral screen; 200,000 tested, 0.37% active; in the data active means inhibition above about 30%
Numbers without * were called inactive; i = inactive; ? = inconclusive; . = not tested or not shown; + = active, no number.

SMILES	Autophagy mod	p47phox inh	Insulin prom up	HMGR II inh	Redox H2O2 prof	Arbovirus inh
CCOC(=O)c1sc(NC(=S)NC(=O)c2ccccc2)c(C(=O)OCC)c1C	+	29.0	-0.47	-0.8	-0.3	-9.7
N=c1sccn1CC(=O)Nc1cc(Cl)ccc1[N+](=O)[O-]	+	0.2	0.2	2.0	-1.9	0.0
CC(C)Nc1nc(NNc2nc(Cl)nc(NC(C)(C)C)n2)nc(NC(C)C)n1	.	-12.2	-0.04	.	.	.
O=C(N/N=C/C1CC=CCC1)c1cc(-c2cccnc2)nc2ccccc12 (centres undefined)	i	-9.8	-0.41	-0.1	0.1	-2.0
CCc1cc(C(=O)O)c(NC(=O)C(c2ccccc2)c2ccccc2)s1	i	-7.4	-0.46	-2.8	0.1	34.7*
CCc1ccc2nc(N3C(=O)c4oc5ccccc5c(=O)c4C3c3ccc(OC)c(OC)c3)sc2c1 (centres undefined)	i	37.8*	.	-5.4	0.0	0.5
O=c1oc2ccccc2c(O)c1/C=N/c1ncccn1	.	.	-0.42	.	.	.
COc1cc(C(=O)N/N=C(\C)c2ccc3c(c2)OCO3)cc(OC)c1OC	+	-0.2	0.53	-2.5	-0.1	-12.8
CCN(CC(=O)Nc1ccc(C(=O)Nc2ccc(OC)cc2)cc1)Cc1nc2ccccc2c(=O)[nH]1	.	-19.6	0.17	.	.	.
C/C(=N/NS(=O)(=O)c1ccccc1)c1ccc(NC(=O)C2CC2)cc1	i	2.3	.	-1.8	-0.8	2.7
COc1cc2c(cc1NC(=O)/C=C/c1ccccc1)oc1ccccc12	+	-11.2	-0.55	-4.9	3.2	7.9
CSc1nsc(/C=C/Nc2ccc(C)cc2)c1C#N	i	-39.0	3.5*	-1.3	0.0	2.3
Cc1nn(Cc2ccc([N+](=O)[O-])cc2)c(=O)n1-c1ccccc1Cl	+	-7.4	-0.8	-2.0	-1.6	1.6
CC1CCCCN1CC(O)COCCC12CC3CC(CC(C3)C1)C2 (centres undefined)	+	-0.7	-0.52	-1.3	-1.5	-7.7
Oc1ccc(-c2csc(Nc3ncccn3)n2)cc1	i	8.7	0	0.1	2.5	-30.5
Cc1cc(=O)[nH]c2cc(Cl)ccc12	i	-0.2	-0.35	-2.2	-2.3	1.6
O=c1c2ccccc2nc(-c2ccc([N+](=O)[O-])cc2)n1O	i	1.5	-1.14	-2.4	-0.6	6.1
COc1ccc2nc(NC(=O)c3cccc(-c4cc5ccccc5oc4=O)c3)sc2c1	i	38.9*	0.38	-3.2	0.4	-2.1
OCCN1CCN(c2nc(-c3ccccc3)nc3c2oc2ccccc23)CC1	i	-17.2	1.41	1.0	-0.6	-28.3
CCC(C)NC(=O)CCn1c(-c2ccc(F)cc2)cc(C(C)=O)c1C (centres undefined)	i	-7.8	-0.21	9.7*	-0.5	16.8
Cc1ccc(-n2c(SCC(=O)N/N=C/c3c(C)nn(-c4ccccc4)c3C)nc3ccccc3c2=O)cc1	+	18.9	0.11	-0.6	0.4	-5.6
CN(C)C(CNC(=O)CCOc1ccccc1)c1ccco1 (centres undefined)	i	-11.5	-0.17	21.2*	-1.9	4.5
COc1ccc(-c2cc(-c3ccc(Br)cc3)nc3ncnn23)cc1OC	i	-8.7	-1.31	-4.0	0.0	72.1*
CCOc1ccc2nc(NC(=O)C3CCN(S(=O)(=O)c4cnc[nH]4)CC3)sc2c1	i	-5.6	0.9	-5.5	-1.2	30.3*
CCCCC1=CC2=C(c3ccco3)C(=O)C(C)(OC(=O)c3ccc(OC)cc3)C(=O)C2=CN1Cc1ccc(OC)cc1 (centres undefined)	.	-11.0	-0.32	.	.	.
SMILES	Autophagy mod	p47phox inh	Insulin prom up	HMGR II inh	Redox H2O2 prof	Arbovirus inh
Cc1cc(Br)ccc1SCC(=O)OCC(=O)c1c(N)n(C)c(=O)n(C)c1=O	.	-9.4	-0.97	.	.	.
Cc1ccc(NC(=O)c2ccc(NCc3ccco3)c([N+](=O)[O-])c2)cc1Cl	+	-19.8	-0.1	-0.4	-0.3	-1.5
O=c1[nH][nH]c2c(N=Cc3ccccc3O)ccc(F)c12	.	133.9*	0.45	.	.	.
Cc1oc(S(=O)(=O)N2CCCCC2)cc1NC(=O)Nc1ccc(Cl)cc1	.	-23.2	0.03	.	.	.
O=C(c1ccc(COc2ccccc2[N+](=O)[O-])o1)N1CCCCCC1	i	-6.7	-0.76	11.6*	-7.4	0.5
Cc1cc(=O)oc(C)c1C(=O)Nc1cccc(F)c1	.	0.1	-0.19	.	.	.
c1ccc(Cn2nnc3c(NCC4CCCO4)nc(C4CC4)nc32)cc1 (centres undefined)	i	-2.5	-0.08	-5.7	-0.3	2.1
CCC1(CC)Cc2ccccc2C2=C(C(=O)N3CCCCC3)C(=O)C(=O)N21	i	-3.9	0.05	-5.2	11.5	2.0
Cc1ccc(CNC(=O)C(NS(=O)(=O)c2ccc3nc(C)sc3c2)C(C)C)cc1 (centres undefined)	i	0.0	-0.87	0.9	-0.7	7.7
C=CCN1C(=O)S/C(=C\c2ccc(N3CCOCC3)cc2C)C1=O	+	-38.5	0.61	-6.6	-1.0	-2.7
COc1cc(OC)cc(-n2nnnc2SCC(=O)Nc2ccc(C(C)=O)cc2)c1	+	-9.3	.	-6.3	0.3	-4.3
CCOC(=O)C1CCN(C(=O)c2ccc(CNS(=O)(=O)c3ccc(C)cc3)cc2)CC1	i	32.9*	0	-1.1	-1.3	-4.2
CC(C)n1c(N2CCN(CC(=O)Nc3ccc4c(c3)OCCO4)CC2)nc2ccccc21	i	-2.7	0.13	-2.5	1.9	-6.1
CCOC(=O)c1ccc(N2C(=O)C(C)=C(C)C2=O)cc1	i	-15.2	0.04	1.2	0.2	-10.1
CC[n+]1c(C=C2C=C(C)OC(C)=C2)sc2ccccc21	+	-16.1	?	-4.1	0.2	-6.4
Cc1ccc(/C=C(\CCC(=O)O)c2nc3ccccc3s2)cc1[N+](=O)[O-]	i	-16.3	-0.23	0.6	0.1	23.1
Cc1ccc2cccc(S(=O)(=O)Nc3ccc4c(c3)OCO4)c2n1	i	-14.4	-0.42	3.7	-3.0	10.4
Cc1ccc(-n2c(SCC(=O)N(C)C3CCS(=O)(=O)C3)nc3ccccc3c2=O)cc1 (centres undefined)	i	-6.5	0	17.5*	-0.3	9.0
Cc1ccc2c(c1)C(O)(CC(=O)/C=C/C=C/c1ccccc1)C(=O)N2 (centres undefined)	i	3.0	0.81	-5.3	-0.2	-10.2
COc1ccccc1C(=O)CSc1ccccn1	+	-0.2	0.36	7.4	-0.8	-5.6
O=C(CC1(c2ccc(Cl)cc2)C2CC3CC(C2)CC1C3)NCCO (centres undefined)	i	9.4	-0.25	-6.7	1.1	-13.9
CN1C(=O)C(O)(CC(=O)/C=C\c2ccc3c(c2)OCO3)c2ccccc21 (centres undefined)	i	2.3	-0.05	10.6*	0.4	-12.3
COc1ccc2nc(NC(=O)C3=NN(c4ccccc4)C(=O)CC3)sc2c1	i	-12.0	-0.48	-13.1	0.6	47.6*
COc1cc2c(cc1NC(=S)NC(=O)/C=C/c1ccco1)oc1ccccc12	i	-14.3	0.06	-8.9	0.7	-6.0
Cc1cccc(-c2ncc(CN3CCN(CC(C)C)C(CCO)C3)cn2)c1 (centres undefined)	i	-3.1	-0.25	9.6*	1.3	0.7
